Results published in the supplement of paper PMC8728848.
This excerpt belongs to a sample that is enriched for the strongest signals.

How the values were obtained:
Experiment in all cases: glycan array binding signal (z-score within array); higher = stronger binding
Conditions in all cases: glycan notation: IUPAC condensed, linker removed
Fuc(a1-2)Gal(b1-4)Glc = molecular target: Fuc(a1-2)Gal(b1-4)Glc
Outline: (§1)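 The binding signal is a Z-score computed within each array. Data were drawn from 3228 arrays in the Consortium for Functional Glycomics database, restricted to those with a known protein sequence. Scores were averaged over arrays of the same protein sequence at different concentrations or buffers, and over linkers, and negative values can be taken as non-binding.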

Fuc(a1-2)Gal(b1-4)GlcNAc = molecular target: Fuc(a1-2)Gal(b1-4)GlcNAc
Outline: as §1

[1] = molecular target: Fuc(a1-2)Gal(b1-4)GlcNAc(b1-3)Gal(b1-4)GlcNAc(b1-3)Gal(b1-4)GlcNAc
Outline: as §1

Fuc(a1-3)GlcNAc = molecular target: Fuc(a1-3)GlcNAc
Outline: as §1

[2] = molecular target: Gal(a1-3)Gal(b1-4)[Fuc(a1-3)]GlcNAc
Outline: as §1

[3] = molecular target: Gal(b1-3)[Neu5Ac(a2-6)]GlcNAc(b1-4)Gal(b1-4)Glc
Outline: as §1

Gal(b1-4)Glc6S = molecular target: Gal(b1-4)Glc6S
Outline: as §1

Gal3S(b1-3)GalNAc = molecular target: Gal3S(b1-3)GalNAc
Outline: as §1

Gal4S(b1-4)GlcNAc = molecular target: Gal4S(b1-4)GlcNAc
Outline: as §1

Gal6S(b1-4)Glc = molecular target: Gal6S(b1-4)Glc
Outline: as §1

GalNAc(a1-3)Gal = molecular target: GalNAc(a1-3)Gal
Outline: as §1

[4] = molecular target: Neu5Ac(a2-3)Gal(b1-3)[Fuc(a1-4)]GlcNAc
Outline: as §1

[5] = molecular target: Neu5Ac(a2-3)Gal(b1-4)GlcNAc
Outline: as §1

[6] = molecular target: Neu5Ac(a2-3)Gal(b1-4)[Fuc(a1-3)]GlcNAc(b1-3)Gal(b1-4)[Fuc(a1-3)]GlcNAc(b1-3)Gal(b1-4)[Fuc(a1-3)]GlcNAc
Outline: as §1

[7] = molecular target: Neu5Ac(a2-8)Neu5Ac(a2-8)Neu5Ac(a2-3)Gal(b1-4)Glc
Outline: as §1

[8] = molecular target: Neu5Gc(a2-3)Gal(b1-3)[Fuc(a1-4)]GlcNAc
Outline: as §1

[9] = molecular target: Neu5Gc(a2-3)Gal(b1-4)GlcNAc
Outline: as §1

[10] = molecular target: Neu5Gc(a2-6)Gal(b1-4)GlcNAc
Outline: as §1

B1: RegIIIbeta (Mus musculus), P35230 (protein)
chain: MLPPTACSVMSWMLLSCLMLLSQVQGEDSLKNIPSARISCPKGSQAYGSYCYALFQIPQTWFDAELACQKRPGGHLVSVLNSAEASFLSSMVKRTGNSYQYTWIGLHDPTLGAEPNGGGWEWSNNDVMNYFNWERNPSTALDRAFCGSLSRASGFLKWRDMTCEVKLPYVCKFTG
Which “glycan array binding signal (z-score)” value (Fuc(a1-2)Gal(b1-4)Glc) does the source give for B1 here?
Its value is -0.114.

And the “glycan array binding signal (z-score)” value (Fuc(a1-2)Gal(b1-4)GlcNAc)?
Its value is -0.116.

What about the “glycan array binding signal (z-score)” value [1] of the same binder?
The value was 0.15.

What about the “glycan array binding signal (z-score)” value (Fuc(a1-3)GlcNAc) of the same binder?
The value was -0.114.

What about the “glycan array binding signal (z-score)” value [2] of the same binder?
Its value is -0.098.

What about the “glycan array binding signal (z-score)” value [3] of the same binder?
The value was -0.105.

And the “glycan array binding signal (z-score)” value (Gal(b1-4)Glc6S)?
The value was -0.119.

And the “glycan array binding signal (z-score)” value (Gal3S(b1-3)GalNAc)?
Its value is -0.124.

What about the “glycan array binding signal (z-score)” value (Gal4S(b1-4)GlcNAc) of the same binder?
Its value is 0.188.

And the “glycan array binding signal (z-score)” value (Gal6S(b1-4)Glc)?
Its value is -0.116.

What about the “glycan array binding signal (z-score)” value (GalNAc(a1-3)Gal) of the same binder?
The value was -0.109.

What about the “glycan array binding signal (z-score)” value [4] of the same binder?
The value was -0.103.

And the “glycan array binding signal (z-score)” value [5]?
The value was -0.071.

What about the “glycan array binding signal (z-score)” value [6] of the same binder?
The value was 0.086.

And the “glycan array binding signal (z-score)” value [7]?
Its value is -0.118.

And the “glycan array binding signal (z-score)” value [8]?
Its value is 0.106.

And the “glycan array binding signal (z-score)” value [9]?
Its value is -0.116.

What about the “glycan array binding signal (z-score)” value [10] of the same binder?
Its value is -0.122.
